AI-2 QS mod: modulators of Vibrio harveyi AI-2 quorum sensing system. 300,000 compounds, 0.4% hits. Vibrio harveyi JMH597 AI-2 luminescence/OD600 ratio, 9 h; hits give low values; strain lacks LuxN and CqsS sensors; 0 = neutral-control median. activity change, % at 7.5 µM; in the data active means activity change below about -75%, passing the limit was not always enough;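 further: luminescence divided by OD600 gain over 9 h not by final OD600 alone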
GRIN3A LBD mod: modulators (binders) of human NR3A ligand-binding domain; 340,000 compounds, 2.5% hits; NR3A LBD differential scanning fluorimetry, Tm shift; 0% = protein alone, 100% = glycine-bound protein; Tm shift relative to glycine control, % at 25 µM; AID 1259313;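 active means melting temperature shift of at least 10% of the positive control shift, at one fixed dose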
Cardio protect: modulators protecting cardiomyocytes from myocardial damage; H9c2 cardiomyocytes, H2O2 injury protection, ATPLite, 2 h; 360,000 compounds, 0.63% hits; AID 588492; protection from H2O2 cell death, % at 20 µM;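 active means compounds giving at least 50% protection of heart cells from peroxide-induced death in the single-dose screen, raw or plate-pattern-corrected value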
AHR act: activates the human aryl hydrocarbon receptor; P35869; activation, % at 5 µM; 320,000 compounds, 2.5% hits; AHR-responsive luciferase reporter cells, luminescence; in the data active means activation above about 47%
Target sequence (P35869 whole entry, looked up): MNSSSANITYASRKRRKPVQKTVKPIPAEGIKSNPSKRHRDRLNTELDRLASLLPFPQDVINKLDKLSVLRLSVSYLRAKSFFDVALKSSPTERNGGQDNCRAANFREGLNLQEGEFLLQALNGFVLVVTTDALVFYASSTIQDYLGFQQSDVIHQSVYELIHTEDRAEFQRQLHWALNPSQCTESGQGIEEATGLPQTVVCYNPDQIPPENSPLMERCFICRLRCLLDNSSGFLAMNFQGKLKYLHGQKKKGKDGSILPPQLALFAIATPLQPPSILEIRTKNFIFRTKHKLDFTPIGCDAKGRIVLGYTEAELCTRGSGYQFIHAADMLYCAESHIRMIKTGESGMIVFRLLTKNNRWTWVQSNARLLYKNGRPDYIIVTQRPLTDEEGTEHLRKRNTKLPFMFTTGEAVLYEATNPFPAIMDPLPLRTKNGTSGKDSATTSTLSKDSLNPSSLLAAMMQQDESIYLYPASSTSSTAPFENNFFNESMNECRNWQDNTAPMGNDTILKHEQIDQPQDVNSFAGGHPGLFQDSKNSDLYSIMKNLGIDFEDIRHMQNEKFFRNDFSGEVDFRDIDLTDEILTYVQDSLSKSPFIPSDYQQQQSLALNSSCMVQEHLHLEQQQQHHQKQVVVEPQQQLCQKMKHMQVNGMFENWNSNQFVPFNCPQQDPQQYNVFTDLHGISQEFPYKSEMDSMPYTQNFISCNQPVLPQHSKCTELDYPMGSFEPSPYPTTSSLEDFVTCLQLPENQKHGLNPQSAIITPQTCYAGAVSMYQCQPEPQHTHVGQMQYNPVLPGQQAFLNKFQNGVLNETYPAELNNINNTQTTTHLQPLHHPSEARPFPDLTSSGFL
NTR1 ag: NTR1 (human) agonism. P30989. 330,000 compounds, 0.17% hits. activation, % at 20 µM. NTR1-U2OS beta-arrestin-GFP spot imaging, agonist mode. AID 493036;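 active means activation at or above 40% of the spot to cytoplasm intensity ratio, with at least 20 cells analyzed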
SUMO Mot1 rescue: blocks SUMOylation pathway, rescuing yeast Mot1-301 growth. growth rescue, % at 18.8 µM. S. cerevisiae Mot1-301 growth rescue, ATP luminescence, 38.5C; percent above DMSO median, 100 means doubled. 320,000 compounds, 1% hits;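 active means every valid replicate shows activation above 250% relative to neutral control wells; inactive means the rest, any valid replicate at or below 250%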
Each line names hits and unclear results; the compound was inactive in the other large screens. Sampled rows, rich in hits. Any-hit rate of the full collection: about 6.2%.

CC(C)CCCN1C(N(C)C)=NC[C@@H]1Cc1ccccc1	none (no result: AI-2 QS mod)
O=C(Nc1cccnc1)/C(N=Nc1cccnc1)=C(\O)c1ccccc1	AHR act 60.9
COC(=O)c1cnn(-c2ccccc2)c1/C=N/NC(=S)Nc1ccc(Cl)cc1	GRIN3A LBD mod 13
O=C(O)c1ccc(Cl)c(S(=O)(=O)Nc2ccccc2C(=O)Nc2ccc(Cl)cc2)c1	GRIN3A LBD mod 29 (no result: AI-2 QS mod)
O=C(Cc1ccccc1)NNC(=S)NC(=O)c1cccs1	AI-2 QS mod -83
CC(C)(CC(=O)OCC(=O)Nc1ccccc1F)CC1=NS(=O)(=O)c2ccccc2N1	none
O=C(Nc1ccc2nc(-c3ccco3)c(-c3ccco3)nc2c1)N1CCN(c2ccccn2)CC1	Cardio protect 116.6
COc1cc(OC)c(C#N)c(S(=O)(=O)Cc2ccccc2)c1	GRIN3A LBD mod 11.7
O=C(Nc1ccc2nc(N3CCOCC3)sc2c1)c1cc2ccccc2o1	Cardio protect 68 (no result: AI-2 QS mod, GRIN3A LBD mod, AHR act, NTR1 ag, SUMO Mot1 rescue)
Nc1ccc2nc(-c3cc(Cl)c(N)c(Cl)c3)[nH]c2c1	GRIN3A LBD mod 12
CCN(CC)S(=O)(=O)c1ccc(O)c(NC(=O)COc2ccc(S(=O)(=O)N3CCOCC3)cc2)c1	none (no result: AI-2 QS mod, AHR act, NTR1 ag, SUMO Mot1 rescue)
Cc1nnc(-c2cccc(Br)c2)c2cn(-c3cccc(Br)c3)nc12	none
Cc1ccc2c(C)c(C(=O)N3CCCC(C(N)=O)C3)oc2c1C (stereo unspecified)	none (no result: AHR act, SUMO Mot1 rescue)
O=C(CSc1nnc2ccccn12)NC(=O)c1ccccc1Cl	none (no result: AI-2 QS mod)
O=C(N/N=C/c1ccc2c(c1)OCO2)c1ccc(NC(=O)c2ccccc2Cl)cc1	GRIN3A LBD mod 22, Cardio protect 56
COc1ccc(NC(=O)c2cc(-c3ccco3)nc3ccccc23)cn1	AHR act 70.5 (no result: AI-2 QS mod)
Cc1ccc(N2C(=O)c3ccccc3C2=O)cc1Cl	GRIN3A LBD mod 11.7
Cc1ccc2nc(Nc3ccccc3)c(C=O)c(=O)n2c1	none
O=C(Nc1cccc(F)c1)Nc1cccc(Cl)c1	GRIN3A LBD mod 42
CC(=O)Nc1ccc(NC(=O)Nc2ccccc2)cc1	GRIN3A LBD mod 19
CCCCNC(=O)C1(C)CCN1C(=O)c1cc(-c2ccccc2)cs1 (stereo unspecified)	none (no result: AI-2 QS mod, GRIN3A LBD mod, AHR act, NTR1 ag, SUMO Mot1 rescue)
O=C(O)c1ccccc1OC(C(=O)Nc1cc(Cl)cc(Cl)c1)c1ccccc1 (stereo unspecified)	GRIN3A LBD mod 23.0
COc1ccc(/C=C2\SC(=NCc3ccccc3)NC2=O)cc1	GRIN3A LBD mod 17
CCc1ccc([C@@H]2CC=C(C(=O)O)[C@H](c3ccccc3F)N2S(=O)(=O)c2ccc(C)cc2)cc1	SUMO Mot1 rescue 302.3 (no result: AI-2 QS mod)
O=C(C1CCCN(Cc2ccccc2)C1)N1CCCCC1 (stereo unspecified)	none
CCc1ccc(S(=O)(=O)c2nnn3c2nc(NCCNC(C)=O)c2ccccc23)cc1	none
COCCCN(CCC#N)C(=O)c1c(-c2c(Cl)cccc2Cl)noc1C	none
CC(=O)N1CCN(C(C)=O)c2ccccc21	none (no result: AI-2 QS mod, AHR act, NTR1 ag, SUMO Mot1 rescue)
CCC1CCCCN1C(=O)CSc1nc2c(cnn2-c2ccc(C)cc2)c(=O)[nH]1 (stereo unspecified)	GRIN3A LBD mod 16
COc1ccccc1CNC(=O)Cn1nnnc1CN(C)C(C)C	none
COC(=O)C1=C(C)N(Cc2ccccc2)C(=NCCCCO)N[C@H]1c1cccc(C(F)(F)F)c1	none (no result: AI-2 QS mod)
COc1cccc2sc(Nc3nc(-c4ccncc4)cs3)nc12	AHR act 64
CCC(=O)Oc1c(S(=O)(=O)c2ccc(C)cc2)c(C)nn1C(C)(C)C	GRIN3A LBD mod 15.1
COc1ccc(S(=O)(=O)N(C)CC(=O)NC2CCCCC2)cc1OC	none
Cc1ccc2[nH]c(C(=O)N3CCN(C(c4ccccc4)c4ccccc4)CC3)cc2c1	none
O=C(COC(=O)COc1ccc(Br)cc1)NCCC1=CCCCC1	GRIN3A LBD mod 12
Cc1ccc(CN=c2c([N+](=O)[O-])nn(-c3ccc4c(c3)OCCO4)n2O)cc1	GRIN3A LBD mod 13.0
COc1ccc(C2=CC(=O)CC(c3ccc(OC)cc3)C2)cc1 (stereo unspecified)	SUMO Mot1 rescue 673
CCCCn1c(N)c(N(CC(C)C)C(=O)c2cccc(-n3cnnn3)c2)c(=O)[nH]c1=O	none
Cc1ccc(-n2nc(C)c3c2OC(N)=C(C#N)C3c2ccoc2)cc1 (stereo unspecified)	AHR act 51
O=C(NC1CC1)C1=C[C@@H](c2c[nH]c3ccccc23)C[C@@H](OCc2ccc(CO)cc2)O1	AHR act 76
COC(=O)c1sccc1NC(=O)c1ccc(OC)cc1OC	SUMO Mot1 rescue 420
Fc1cccc2sc(Nc3nc4ccccc4s3)nc12	GRIN3A LBD mod 27.6
CC1CCCN(S(=O)(=O)c2cccc(C(=O)NCCCN3CCCC3=O)c2)C1 (stereo unspecified)	none (no result: AI-2 QS mod, GRIN3A LBD mod, AHR act, NTR1 ag, SUMO Mot1 rescue)
CCCNC(=O)Nc1nc(C(N)c2ccc(OC)cc2)cs1 (stereo unspecified)	none (no result: AI-2 QS mod, GRIN3A LBD mod, AHR act, NTR1 ag, SUMO Mot1 rescue)
Cc1ccc(C)c(OCC(O)CNC2CCCC2)c1 (stereo unspecified)	none
O=C(NNC(=O)c1cc(-c2ccccc2)nc2ccccc12)Nc1cccc(Cl)c1	GRIN3A LBD mod 26
O=C(O)c1ccc(S(=O)(=O)/N=C2\C=C(Nc3ccccc3F)C(=O)c3ccccc32)cc1	AHR act 70
CCNC(=S)N1CCn2c(nc3ccccc32)C1	GRIN3A LBD mod 12
Cc1nc2ccccc2c(=O)n1/N=C/c1ccc(O)cc1O	none
O=C(Nc1ccc(F)cc1F)c1csc(-c2ccncc2)n1	AHR act 51
Cc1cc(C)n(C(C[N+](=O)[O-])c2ccc(Cl)cc2)n1 (stereo unspecified)	SUMO Mot1 rescue 279.2
Cc1nn(-c2ccccc2)c2sc(C(=O)NNC(=O)COc3ccccc3)cc12	AHR act 57.8
CCC(C)c1ccc2oc(-c3ccc(NC(=O)Cn4cnc5c(=O)n(C)c(=O)n(C)c54)cc3)nc2c1 (stereo unspecified)	GRIN3A LBD mod 23
CN(CC(=O)Nc1ccc(F)cc1)C(=O)COC(=O)c1cc(Br)c(Br)s1	none (no result: AI-2 QS mod, AHR act, NTR1 ag, SUMO Mot1 rescue)
COCCN(CC(=O)Nc1cccc(C)c1C)C(=O)C1(c2ccc(Cl)cc2)CCC1	none (no result: AI-2 QS mod)
C[C@H](CO)N1C[C@H](C)[C@@H](CN(C)S(=O)(=O)c2ccc(F)cc2)OCc2cn(nn2)CCCC1=O	none (no result: AI-2 QS mod, GRIN3A LBD mod, AHR act, NTR1 ag, SUMO Mot1 rescue)
CCc1nc2ccc(C(=O)Nc3cc(-c4ccccc4)ccc3OC)cn2c1N(C)Cc1ccc(OC)cc1	none (no result: AI-2 QS mod, GRIN3A LBD mod, AHR act, NTR1 ag, SUMO Mot1 rescue)
CCOC(=O)C1=C(C)NC2=C(C(=O)CC(c3cccs3)C2)C1c1cccs1 (stereo unspecified)	none (no result: AI-2 QS mod)
CN1CCN(c2nc3c(c(=O)n(C)c(=O)n3C)n2Cc2ccc(Cl)cc2)CC1	SUMO Mot1 rescue 288.8
